Data as given in PubChem BioAssay AID1159580 (chemical genetic matrix, 2015).
Values joined by “and” are separate entries in the source; they are usually repeats but may differ in a detail not shown here. Equal entries are not always repeated. Out of some 5,500 compounds screened, about 2,000 (36%) were called active. Inconclusive results (about 18%) are left out. Rule as the data show it: active = normalized growth mostly below about 0.91 (no sharp cut-off); inconclusive = no clear call, values can overlap the other calls; inactive = mostly above about 0.92. This is one part of the list.

Assay: chemical genetic growth profiling, strain panel (AID 1159580);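 also: tested at 20 µM; growth read once vehicle control cultures reached saturation at 30 °C; 1 = growth at the plate median or of vehicle wells; lower values mean less growth of the strain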
Settings: S. cerevisiae deletion strains, growth OD

Measured: normalized growth

CC(=O)OCC(CCn1cnc2cnc(N)nc21)COC(C)=O
inactive: locus YAL013W, strain DEP1, stronger effect = lower value 0.988 | locus YAL021C, strain ccr4, stronger effect = lower value 1.01 | locus YAL026C, strain drs2, stronger effect = lower value 1 | locus YAL030W, strain snc1, stronger effect = lower value 0.982 | locus YBL061C, strain skt5, stronger effect = lower value 0.989 | locus YBR009C, strain hhf1, stronger effect = lower value 1 | locus YBR021W, strain FUR4, stronger effect = lower value 1.01 | locus YBR023C, strain chs3, stronger effect = lower value 0.998 | locus YBR171W, strain sec66, stronger effect = lower value 0.982 | locus YBR229C, strain ROT2, stronger effect = lower value 0.989 | locus YBR231C, strain swc5, stronger effect = lower value 0.971 | locus YBR279W, strain paf1, stronger effect = lower value 0.986 | locus YCL011C, strain gbp2, stronger effect = lower value 0.994 | locus YCL016C, strain dcc1, stronger effect = lower value 0.998 | locus YCL029C, strain bik1, stronger effect = lower value 0.965 | locus YCL061C, strain MRC1, stronger effect = lower value 0.991 | locus YCL069W, strain vba3, stronger effect = lower value 0.988 | locus YCR088W, strain abp1, stronger effect = lower value 0.988 | locus YDL005C, strain med2, stronger effect = lower value 0.991 | locus YDL035C, strain GPR1, stronger effect = lower value 0.994 | locus YDL040C, strain nat1, stronger effect = lower value 0.993 | locus YDL074C, strain BRE1, stronger effect = lower value 1.01 | locus YDL101C, strain DUN1, stronger effect = lower value 0.985 | locus YDL134C, strain PPH21, stronger effect = lower value 0.997 | locus YDL185W, strain tfp1, stronger effect = lower value 0.967 | locus YDL192W, strain arf1, stronger effect = lower value 0.971 | locus YDR001C, strain nth1, stronger effect = lower value 0.988 | locus YDR069C, strain doa4, stronger effect = lower value 0.972 | locus YDR101C, strain arx1, stronger effect = lower value 0.983 | locus YDR137W, strain rgp1, stronger effect = lower value 1.01 | locus YDR150W, strain NUM1, stronger effect = lower value 0.993 | locus YDR159W, strain sac3, stronger effect = lower value 1.01 | locus YDR162C, strain NBP2, stronger effect = lower value 0.996 | locus YDR195W, strain ref2 0.941 | locus YDR297W, strain sur2, stronger effect = lower value 0.987 | locus YDR318W, strain mcm21, stronger effect = lower value 0.979 | locus YDR334W, strain swr1, stronger effect = lower value 1 | locus YDR335W, strain msn5, stronger effect = lower value 0.99 | locus YDR388W, stronger effect = lower value 0.969 | locus YDR392W, strain spt3, stronger effect = lower value 0.995 | locus YDR502C, strain sam2, stronger effect = lower value 0.993 | locus YEL003W, strain gim4, stronger effect = lower value 0.984 | locus YEL037C, strain rad23, stronger effect = lower value 1 | locus YEL061C, strain CIN8 (second series), stronger effect = lower value 0.988 | locus YEL061C, strain CIN8, stronger effect = lower value 0.992 | locus YER015W, strain faa2, stronger effect = lower value 1 | locus YER016W, strain bim1, stronger effect = lower value 0.987 | locus YER110C, stronger effect = lower value 0.974 | locus YER111C, strain swi4, stronger effect = lower value 0.972 | locus YER155C, strain BEM2 (second series), stronger effect = lower value 0.959 | locus YER155C, strain BEM2, stronger effect = lower value 0.993 | locus YER167W, strain BCK2, stronger effect = lower value 0.989 | locus YFR010W, strain ubp6, stronger effect = lower value 0.98 | locus YGL078C, strain dbp3, stronger effect = lower value 0.967 | locus YGL086W, strain mad1, stronger effect = lower value 0.984 | locus YGL167C, strain pmr1, stronger effect = lower value 0.987 | locus YGL173C, strain kem1, stronger effect = lower value 1 | locus YGL227W, strain vid30, stronger effect = lower value 0.979 | locus YGL240W, strain doc1, stronger effect = lower value 0.966 | locus YGL248W, strain PDE1, stronger effect = lower value 0.987 | locus YGL253W, strain hxk2, stronger effect = lower value 0.996 | locus YGR078C, strain PAC10, stronger effect = lower value 1.01 | locus YGR135W, strain pre9, stronger effect = lower value 0.974 | locus YGR229C, strain SMI1, stronger effect = lower value 1.01 | locus YGR252W, strain gcn5, stronger effect = lower value 1.08 | locus YHR013C, strain ard1, stronger effect = lower value 1 | locus YHR027C, strain rpn1, stronger effect = lower value 0.989 | locus YHR030C, strain SLT2, stronger effect = lower value 0.984 and 0.946 | locus YHR079C, strain IRE1 (second series), stronger effect = lower value 0.961 | locus YHR079C, strain IRE1, stronger effect = lower value 0.957 | locus YHR094C, strain hxt1, stronger effect = lower value 0.973 | locus YHR129C, strain ARP1, stronger effect = lower value 0.991 | locus YHR142W, strain chs7, stronger effect = lower value 1 | locus YHR200W, strain rpn10, stronger effect = lower value 0.973 | locus YIL066C, strain RNR3, stronger effect = lower value 0.994 | locus YIL073C, strain SPO22, stronger effect = lower value 0.952 | locus YIL125W, strain kgd1, stronger effect = lower value 0.97 | locus YIR030C, strain dcg1, stronger effect = lower value 0.976 | locus YJL092W, strain hpr5, stronger effect = lower value 0.982 | locus YJL095W, strain BCK1 (second series), stronger effect = lower value 0.987 | locus YJL095W, strain BCK1, stronger effect = lower value 0.99 and 0.992 | locus YJL115W, strain asf1, stronger effect = lower value 0.979 | locus YJL129C, strain trk1, stronger effect = lower value 0.973 | locus YJL134W, strain LCB3, stronger effect = lower value 0.985 | locus YJL154C, strain vps35, stronger effect = lower value 0.997 | locus YJL164C, strain tpk1, stronger effect = lower value 1.01 | locus YJL166W, strain qcr8, stronger effect = lower value 0.984 | locus YJL168C, strain set2, stronger effect = lower value 0.974 | locus YJL187C, strain SWE1 (second series), stronger effect = lower value 0.984 | locus YJR043C, strain POL32, stronger effect = lower value 0.976 | locus YJR066W, strain TOR1, stronger effect = lower value 0.934
